Active and inactive are the calls of the source. How the source made its calls: active means hit-call score of the fitted dose curve at least 0.9, where 1 is the maximum; inactive means score below 0.9.
biological target: Hepatocyte nuclear factor 3-beta (Homo sapiens) (UniProt Q9Y261); experiment: ATG_FoxA2_CIS: Attagene CIS-FACTORIAL HepG2 Assay for human Forkhead box A2 (FOXA2) (AID 2282942); conditions: HepG2 cis-reporter transcription factor activity, 24 h; actives raise or lower the signal
Sequence (Q9Y261 whole entry, looked up): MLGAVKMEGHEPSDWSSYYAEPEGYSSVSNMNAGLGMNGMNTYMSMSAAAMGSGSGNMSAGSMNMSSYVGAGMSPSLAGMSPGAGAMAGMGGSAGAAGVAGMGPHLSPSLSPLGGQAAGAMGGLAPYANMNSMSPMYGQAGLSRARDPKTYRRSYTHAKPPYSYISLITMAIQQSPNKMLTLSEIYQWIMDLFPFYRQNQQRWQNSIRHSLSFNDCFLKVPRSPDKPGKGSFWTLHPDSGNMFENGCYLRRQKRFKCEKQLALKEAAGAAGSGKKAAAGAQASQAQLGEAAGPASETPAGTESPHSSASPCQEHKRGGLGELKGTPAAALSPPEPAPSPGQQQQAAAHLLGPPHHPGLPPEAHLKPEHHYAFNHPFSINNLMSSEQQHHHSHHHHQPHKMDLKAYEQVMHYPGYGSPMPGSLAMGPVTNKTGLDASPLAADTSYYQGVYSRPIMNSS
Description: ATG_CIS is a cell-based, multiplexed-readout assay that uses HepG2, a human liver cell line, with measurements taken at 24 hours after chemical dosing in a 24-well plate.ATG_FoxA2_CIS is one of 52 assay component(s) measured or calculated from the ATG_CIS assay. It is designed to make measurements of mRNA induction, a form of inducible reporter, as detected with fluorescence intensity signals by Reverse transcription polymerase chain reaction (RT-PCR) and Capillary electrophoresis technology.Data from the assay component ATG_FoxA2_CIS was analyzed into 1 assay endpoint. This assay endpoint, ATG_FoxA2_CIS, was analyzed with bidirectional fitting relative to DMSO as the negative control and baseline of activity. Using a type of inducible reporter, measures of mRNA for gain or loss-of-signal activity can be used to understand the reporter gene at the transcription factor-level as they relate to the gene FOXA2. Furthermore, this assay endpoint can be referred to as a primary readout, because this assay has produced multiple assay endpoints where this one serves a reporter gene function. To generalize the intended target to other relatable targets, this assay endpoint is annotated to the dna binding intended target family, where the subfamily is forkhead box protein.
Human liver HepG2 cells are transiently transfected with multiple reporter transcription units (MRTUs) in 6-well plates using FuGene 6 reagent (Roche; 3 ml FuGene/1 mg DNA). The MRTU constructs are regulated by a cis-regulating element (promoter). […] A major difference between the CIS and TRANS system is that in CIS activities of endogenous TFs are measured, whereas the TRANS assay evaluates changes in activities of exogenous, chimeric NR-Gal4 proteins. […] At the end of 24 hour incubation, total RNA was isolated using TriZol reagent (Invitrogen). The isolated RNA is then reverse-transcribed using oligo(dT) primer and Mo-MLV reverse transcriptase (Invitrogen) with DNAse I (Ambion) treatment for 30 min. The one-tenth of the produced cDNA was amplified by PCR using Taq DNA polymerase (Invitrogen) and two reporter sequence-specific primers. The PCR products were fluorescently labeled by primer extension with 6-arboxyfluorescein (6-FAM) 5'-labeled reporter sequence-specific primer (2 min at 95 C, 20 s at 68 C and 10 min at 72 C) and these products were digested with 5U of HpaI (New England Biolabs) for 2h at 37 C. The fragments were purified using Qiaquick PCR columns (Qiagen), analyzed on an ABI 3130xL genetic analyzer (Applied Biosystems) with peak positions identified by using a set of X-rhodamine (ROX)-labeled MapMarker1000 molecular weight standards (BioVentures). The raw capillary electrophoresis data was processed using Attagraph software (Attagene).

Row | SMILES | outcome | AC50
1 | CC(C#N)CCC#N (stereo not given) | inactive | 
2 | COP(=S)(OC)Oc1ccc(S(=O)(=O)N(C)C)cc1 | inactive | 
3 | CCCCC(CC)CO[N+](=O)[O-] (stereo not given) | inactive | 
4 | Oc1c(I)cc(I)cc1I | inactive | 
5 | Cc1ccc2ccccc2c1C | inactive | 
6 | ClCc1cccnc1 | inactive | 
7 | CCCCCCCCSC(=O)Oc1cc(Cl)nnc1-c1ccccc1 | inactive | 
8 | BrCCBr | inactive | 
9 | CN(CCCC(=O)c1cccnc1)N=O | inactive | 
10 | CC(=[OH+])/C=C(/C)[O-].CC(=[OH+])/C=C(/C)[O-].CC(=[OH+])/C=C(/C)[O-].[Fe] | inactive | 
11 | O=P(O)(O)CN(CP(=O)(O)O)CP(=O)(O)O | inactive | 
12 | ClC1(Cl)C2(Cl)C3(Cl)C4(Cl)C(Cl)(Cl)C5(Cl)C3(Cl)C1(Cl)C5(Cl)C24Cl (stereo not given) | inactive | 
13 | CC(C)(C)c1cc(O)ccc1O | inactive | 
14 | NC(=S)Nc1ccccc1 | inactive | 
15 | O=C1CCCN1 | inactive | 
16 | Cl/C=C/Cl | inactive | 
17 | O=C(O)C(F)(F)C(F)(F)C(F)(F)C(F)(F)C(F)(F)C(F)(F)F | inactive | 
18 | O=C(Cc1ccccc1)c1ccccc1 | inactive | 
19 | CC(Br)C(=O)O (stereo not given) | inactive | 
20 | OCc1ccco1 | inactive | 

Row | SMILES | outcome | AC50
21 | CCNc1nc(NC(C)(C)C)nc(SC)n1 | inactive | 
22 | Cc1cc(Cl)ccc1O[C@H](C)C(=O)O | inactive | 
23 | CNC | inactive | 
24 | COC[C@H](C)N(C(=O)CCl)c1c(C)csc1C | inactive | 
25 | CN(C)N=O | inactive | 
26 | CCC[CH2][Sn]([Cl])([Cl])[Cl] | inactive | 
27 | O=S(=O)(c1ccc(Cl)cc1)c1ccc(Cl)cc1 | inactive | 
28 | O=c1[nH]c(=O)[nH]c(=O)[nH]1 | inactive | 
29 | O=C(Nc1ccc2[nH]ccc2c1)c1cc2cc(F)ccc2n1Cc1cccc(F)c1 | inactive | 
30 | ClC1=C(Cl)[C@]2(Cl)[C@H]3[C@H]([C@H]4C=C[C@H]3C4)[C@@]1(Cl)C2(Cl)Cl | inactive | 
31 | ClC(Cl)=C(Cl)C(Cl)=C(Cl)Cl | inactive | 
32 | CCOP(=S)(OCC)SCCS(=O)(=O)CC | inactive | 
33 | N#CCc1ccc(Cl)cc1 | inactive | 
34 | C[C@@H](Oc1ccc(Cl)cc1Cl)C(=O)O | inactive | 
35 | C[C@H]1CCCC(=O)CCC/C=C/c2cc(O)cc(O)c2C(=O)O1 | inactive | 
36 | O=C(NCO)NCO | inactive | 
37 | CCC(=O)c1ccccc1 | inactive | 
38 | c1ccc(N=NNc2ccccc2)cc1 |  | 25.7 µM (active)
39 | CC1(C)Cc2cccc(O)c2O1 | inactive | 
40 | O=C1C(Cl)=C(Cl)C(=O)c2ccccc21 | inactive | 

Reference: PubChem BioAssay (EPA / NIEHS)
